Shown are actives, neighbours in structure and some others; about 3.6% of the full set was active somewhere.
IMPase Li inh = membrane-permeable IMPase blocker, potentiated with lithium; Potency, µM (doses to about 59.4 µM), inactives show at the highest dose activity, negative = IMPase inhibition, hits mostly inhibitors; CHO-M1 cells, IP1 TR-FRET (IP-One), carbachol + lithium; AID 1457; 210,000 tested, 0.35% active;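 also: IP1 builds up when IMPase is blocked and the TR-FRET signal falls; plate controls were basal vehicle for no effect and high inhibitor control for full effect; nearly all actives have a fitted effect of over 50% in size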
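Concentration–response in CHO-M1 cells, lithium-potentiated; 30 min at 37C. IP1 detected by competitive TR-FRET after 10 min lysis at RT. Hill-fitted AC50.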
GCN5L2 inh = GCN5L2 (KAT2A) acetyltransferase inhibition; Q92830; GCN5L2 HAT assay, ThioGlo1 CoA-SH fluorescence; Potency, µM (series often up to 58.9 µM), without a hit: at the highest dose activity change, negative = inhibition, usual class: inhibitors; 390,000 tested, 0.21% active; AID 504327; also: % is scaled to controls: 0 for no effect and ±100 for the full control effect
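Titration-based screen in which CoA formation is detected via maleimide probe ThioGlo1 (50uM) turning fluorescent on thiol reaction; substrates H3(1-25) 75uM and acetyl-CoA 70uM, GCN5L2 20nM, 20 min incubation at room temperature.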
NPSR antag = blocks cAMP signaling of the human neuropeptide S receptor; Potency, µM (highest dose often 38.3 µM), without a hit: at the highest dose activity change, negative = inhibition, usual class: inhibitors; 220,000 tested, 1% active; Q6W5P4; CHO-NPSR cells, cAMP TR-FRET, antagonist mode; also: % is scaled to controls: 0 for no effect and ±100 for the full control effect; nearly all actives have a fitted effect of over 50% in size
KDM4E inh = JMJD2E (human) inhibition. B2RXH2. Potency, µM (top dose mostly 57.1 µM), for the others: at the top dose activity change, negative = inhibition, hits mostly inhibitors. JMJD2E catalytic domain, FDH-coupled NADH fluorescence (FDH is formaldehyde dehydrogenase). 230,000 tested, 1.6% active; active = well fitted inhibition curve with a large enough effect, not every such curve was filed as active; inconclusive = small, poorly fitted or top-dose-only effect, or another doubt; inactive = no such curve, though single readings can be large or run the other way;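 also: 0% = wells with enzyme and -100% = buffer wells without enzyme; nearly all actives have a fitted effect of over 50% in size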
Epigenetic reg = regulators of epigenetic silencing causing reporter derepression in mouse cells; murine LDR cells, GFP reporter derepression, 30 h; Potency, µM (doses to about 53.9 µM), for inactives: at the highest dose GFP activation, usual class: activators; 280,000 tested, 0.2% active; AID 1865; also: % of control where 0% means no effect; nearly all actives have a fitted effect of over 60% in size
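Reporter derepression read as number of fluorescent GFP-positive objects, 20-120 um in size, counted by laser-scanning cytometer. Mouse LDR line with an epigenetically silenced CMV-GFP locus; compound incubation 30 h, 37 C.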
Sfp inh = inhibitors of Bacillus subtilis Sfp phosphopantetheinyl transferase; 310,000 tested, 3.5% active; Q9F4F7; Biochemical Sfp PPTase activity, qHTS; Potency, µM, inactives show largest response in the series, negative = inhibition, usual class: inhibitors;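 also: the enzyme is Sfp with the accession as filed and its product quenches rhodamine fluorescence; 0% = enzyme reaction without inhibitor and -100% = no enzyme wells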
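Sfp 15 nM + cpd, 15 min RT; start w/ rhodamine-CoA 5 uM, BHQ-2-YbbR 12.5 uM (final); 50 mM Hepes pH 7.6, 10 mM MgCl2, 0.01% NP-40, 0.01% BSA; read 525/598 nm at 0 and 30 min.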
The depositor's hits bear a star; ? = inconclusive; · = no result given; [ ] = dose if it differs, or a comment. Unless noted, calls follow the shape of the dose curve; as a rule, active = well fitted curve in the direction sought with a large enough effect; inconclusive = small, poorly fitted or top-dose-only effect, or another doubt; inactive = no such curve, though single readings can be large; an effect the other way counts as inactive or inconclusive. Potency is read from the fitted curve at half-maximal effect.

SMILES	IMPase Li inh	GCN5L2 inh	NPSR antag	KDM4E inh	Epigenetic reg	Sfp inh
CN1CCc2nc3sc(C(=O)NCc4ccccc4)c(N)c3cc2C1	48%	3%	13µM*	?	-3%	-27%
Cc1ccc(NC(=O)CN2CCN(C(=O)c3ccco3)CC2)cc1	·	3%	·	·	·	24%
COC(=O)c1ccccc1NC1=C/C(=N\S(=O)(=O)c2ccc(C(=O)O)cc2)c2ccccc2C1=O	·	-11%	·	·	·	56µM*
Nc1ccc(-n2cc(-c3ccccc3)[nH]c2=S)cc1	·	-3%	·	·	·	35µM*
CCN1C(=O)/C(=C/C=C2\C=CN(CC)c3ccccc32)SC1=S	103%	1%	3.2µM*	?	-1%	45µM*
Cc1ccccc1CN1C(=O)C(O)(CC(=O)c2cccc(Br)c2)c2ccccc21 (centres undefined)	·	-11%	·	·	1%	·
Cn1c(-n2cccc2)c(-c2c(-c3ccc(F)cc3)[nH]c3c2c(=O)[nH]c(=O)n3C)c(=O)[nH]c1=O	·	-4%	·	·	-2%	·
O=c1ccc(N=Nc2ccccc2)ccc1O	·	-1%	47%	5.6µM*	8%	-10%
CCN(CC)C(=O)c1ccccc1NC(=O)c1cccc(S(=O)(=O)N(CC)CC)c1	-5%	-3%	6%	-2%	-8%	5%
COc1ccc(C2=CC(=O)C=CC2=O)cc1	·	13µM*	-21%	14µM*	-1%	3.2µM*
Cn1c(SCC(=O)c2cc(Cl)c(Cl)s2)nnc1-c1ccco1	·	2%	35%	-5%	1%	18µM*
O=C(CSc1ncnc2c1oc1ccccc12)NCc1ccc(F)cc1	25µM*	-6%	?	-5%	0%	4%
CCOC(=O)c1sc2ncnc(N3CCN(C)CC3)c2c1C	2%	2%	2%	2%	-1%[10.1 µM]	0%
Cc1noc(C)c1-c1ccc2ncnc(NCC3CCN(C)CC3)c2c1	·	·	·	·	·	11%
CCOc1ccc(OCC(O)CNC2CCN(Cc3ccccc3)CC2)cc1 (centres undefined)	·	-6%	-2%[46.1 µM]	8%	-1%	7%
Oc1ccc(/C=N\Nc2cc(N3CCOCC3)nc(N3CCOCC3)n2)c(O)c1	12%	-6%	-10%	14µM*	0%	-2%
CCOC(=O)c1c(NC(=O)c2ccccc2N(C)S(=O)(=O)c2ccccc2)sc2c1CCCC2	8%	32µM*	-38%	?	-1%	12%
NCCCCCCCCCCNCCCN	·	-6%	·	·	·	30%
Cc1cccc(N2CCN(C(=O)Cn3nc(C)n4cccc4c3=O)CC2C)c1 (centres undefined)	·	-2%	·	·	6%	7%
COc1ccc2[nH]cc(CCNc3ncncc3-c3ccccc3C)c2c1	21%	-11%	·	·	·	-20%
NS(=O)(=O)c1ccc(NC(=S)NCc2ccccc2)cc1	-2%	1%	2%	-5%	-1%	56µM*
CC(C)Oc1ccc(CNC(=O)c2cnc3sc(N4CCCCCC4)nn3c2=O)cc1	·	-5%	·	·	0%	·
COc1ccccc1N1CCN(CC(=O)c2ccc(F)cc2)CC1	·	-1%	·	·	·	40µM*
COc1ccc(-c2cc(=O)c3c(O)cc(O[C@@H]4OC(COC5OC(C)C(O)C(O)[C@@H]5O)C(O)C(O)C4O)cc3o2)cc1 (some centres undefined)	-4%	-26%	·	4%	4%	3%
CCSc1ncc(Cl)c(C(=O)Nc2sc3c(c2C(=O)NCCCOC)CCCC3)n1	·	-1%	·	·	3.5µM*	·
COc1ccc(-c2nc3cnc(N4CCOCC4)nc3n(CCc3ccccc3)c2=O)cc1	-23%	-10%	·	·	·	16%
CNc1ccc(O)cc1	49%	·	·	·	·	·
CC(C)(c1ccccc1)c1ccc(OCC(O)CNC2CCN(Cc3ccccc3)CC2)cc1 (centres undefined)	-2%	-5%	?	10µM*	9%	79µM*

Screening data from PubChem BioAssay.
